Data from PubChem BioAssay AID1851 (National Center for Advancing Translational Sciences (NCATS), 2009).
Out of some 16,000 compounds screened, about 5,800 (36%) were called active. Roughly 23% stayed inconclusive and do not appear here. The list shows a part of the results. Unmarked numbers belong to inactive results. Calls follow the shape of the dose curve; as a rule, active = well fitted curve in the direction sought with a large enough effect; inconclusive = small, poorly fitted or top-dose-only effect, or effect the other way; inactive = no such curve, though single readings can be large or run the other way.

What follows are compounds tested against Cytochrome P450 2C19 (Homo sapiens) (UniProt P33261) (assay: Cytochrome panel assay with activity outcomes). Settings: recombinant CYP, pro-luciferin dealkylation, luminescence, p450-cyp2c19; series mostly up to 57.1 µM.
% is scaled to controls: 0 for no effect and ±100 for the full control effect.

Chain of Cytochrome P450 2C19 (Homo sapiens) (P33261 whole entry, looked up): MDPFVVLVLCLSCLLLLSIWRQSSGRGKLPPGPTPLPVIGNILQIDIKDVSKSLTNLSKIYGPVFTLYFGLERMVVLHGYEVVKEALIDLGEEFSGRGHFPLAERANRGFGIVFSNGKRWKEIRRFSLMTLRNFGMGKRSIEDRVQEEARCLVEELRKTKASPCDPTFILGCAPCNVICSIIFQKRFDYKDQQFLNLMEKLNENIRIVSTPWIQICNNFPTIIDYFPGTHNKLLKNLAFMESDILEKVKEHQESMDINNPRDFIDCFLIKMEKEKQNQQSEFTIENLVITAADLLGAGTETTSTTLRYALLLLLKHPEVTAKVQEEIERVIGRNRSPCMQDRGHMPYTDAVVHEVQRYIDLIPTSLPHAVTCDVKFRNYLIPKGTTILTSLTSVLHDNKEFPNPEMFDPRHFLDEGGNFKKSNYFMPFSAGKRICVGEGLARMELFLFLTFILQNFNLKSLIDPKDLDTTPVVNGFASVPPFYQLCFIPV

| Compound | AC50 | activity, negative = inhibition |
| --- | --- | --- |
| Cn1cc(-c2nc3cnc(Oc4ccccc4)nc3n(C3CC3)c2=O)c2ccccc21 | inactive | – |
| OC(c1ccccc1)(c1ccc(F)cc1)C(c1ccccc1)N1CCOCC1 (stereo not given) | 2.82 µM (active) | – |
| Fc1cccc(/C=N\N=C/c2cccc(F)c2)c1 | inactive | – |
| O=C(CN1CCN(C2CCCCC2)CC1)NCCC1=CCCCC1 | inactive | – |
| CCOC(=O)CC1C(=O)NCCN1S(=O)(=O)c1ccc(Cl)c(Cl)c1 (stereo not given) | 11.2 µM (active) | – |
| Cc1cc2cc3c(C)cc(=O)oc3c(C)c2o1 | – | 7.53% [at 25.6 µM] |
| CCc1sc(N(C(=O)Cc2ccccc2)c2cccc(F)c2)nc1-c1ccc(C)cc1 | 2.82 µM (active) | – |
| FC(F)(F)c1cc(-c2ccco2)nc(NCCc2ccccc2)n1 | 1.78 µM (active) | – |
| OC(CNCc1ccc(F)cc1)(c1ccc(F)cc1)c1ccc(F)cc1 | 7.94 µM (active) | – |
| NCCCCCCNS(=O)(=O)c1cccc2ccccc12 | 1 µM (active) | – |
| COC(=O)[C@@]1(Cc2ccc(F)cc2)[C@H]2c3cc(C(=O)N4CCCC4)n(Cc4ccc(OC(F)(F)F)cc4)c3C[C@H]2CN1C(=O)c1ccccc1 | inactive | – |
| O=C(Nc1ccccc1)N1CCCC2(CCN(C(=O)c3cnccn3)CC2)C1 | inactive | – |
| Cc1c(CCO)c(=O)n(-c2ccccc2)n1S(=O)(=O)c1c(Cl)cc(Cl)cc1Cl | 2.82 µM (active) | – |
| N#Cc1c(NC(=O)C2CC(c3ccccc3Cl)=NO2)sc2c1CCC2 (stereo not given) | 2 µM (active) | – |
| Cn1c(=O)c2c(ncn2CCO)n(C)c1=O | inactive | – |
| COc1ccccc1-c1cc(Nc2ccc(F)cc2)ncn1 | 7.94 µM (active) | – |
| O=C1c2ccccc2C(Cc2ccncc2)(Cc2ccncc2)c2ccccc21 | inactive | – |
| CS(=O)(=O)Nc1cccc(-c2ccc3ncnc(NCCN4CCOCC4)c3c2)c1 | inactive | – |
| C/C(=C(/CCO)SSC[C@@H]1CCCO1)N(C=O)Cc1cnc(C)nc1N | – | -29% [at 25.6 µM] |
| O=C(SCc1cccc2ccccc12)c1ccc(Cl)cc1 | 1.58 µM (active) | – |
| CCCCCCCOC1(c2ccccc2)OC(=O)c2ccccc21 (stereo not given) | 3.55 µM (active) | – |
| Cc1nn(-c2ccc(F)cc2)c(C)c1NS(=O)(=O)c1ccc2ccccc2c1 | 0.316 µM (active) | – |
| COC(=O)N1CCC2(CC1)CN(C(=O)Nc1cccc(C#N)c1)C2 | inactive | – |
| Cn1cccc1C(=O)N1CCC2(CC1)CN(Cc1ccc(C#N)cc1)C2 | inactive | – |
| Cc1ccccc1C(=O)NC(C)c1ccc2c(c1)CCCC2 (stereo not given) | 2.82 µM (active) | – |
